Shn3 inh set2 – reduces Shn3 3'UTR luciferase signal in osteoblasts; Clone20 osteoblast Shn3 3'UTR firefly luciferase, 24 h; inhibition, % at 12.5 µM; actives 0.52% (n = 360,000); AID 588674;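 active = mean inhibition of at least 75% with every replicate also reaching 75%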;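 note: 0% = median of neutral control wells and 100% = pilot-screen positive control compound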
697 NFkB inh – lowers PMA/ionomycin-induced NF-kB signal in 697 B cells | 697 B-cell NF-kB luciferase reporter, 16 h | inhibition, % at 4 µM | actives 0.33% (n = 330,000) | AID 435022; in the data active = inhibition above about 35%
Gli-Sufu antag – blocks Gli-Sufu signaling in a luciferase reporter; Sufu-KO-LIGHT fibroblasts, Gli luciferase reporter luminescence; inhibition, % at 5 µM; actives 0.74% (n = 340,000); AID 588413;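 active = inhibition above about 55%, limit read from the data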;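 note: 0% = DMSO-treated cells and 100% = wells with medium but no cells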
Mdm2 MdmX PPI – inhibitors of human Mdm2/MdmX interaction; O15151+Q00987; SaOS-2 split-luciferase Mdm2/MdmX complementation, luminescence; inhibition, % at 8 µM; actives 3% (n = 330,000);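 active = inhibition of at least 50% at 8 µM in the primary screen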
Target sequence (O15151 whole entry, looked up): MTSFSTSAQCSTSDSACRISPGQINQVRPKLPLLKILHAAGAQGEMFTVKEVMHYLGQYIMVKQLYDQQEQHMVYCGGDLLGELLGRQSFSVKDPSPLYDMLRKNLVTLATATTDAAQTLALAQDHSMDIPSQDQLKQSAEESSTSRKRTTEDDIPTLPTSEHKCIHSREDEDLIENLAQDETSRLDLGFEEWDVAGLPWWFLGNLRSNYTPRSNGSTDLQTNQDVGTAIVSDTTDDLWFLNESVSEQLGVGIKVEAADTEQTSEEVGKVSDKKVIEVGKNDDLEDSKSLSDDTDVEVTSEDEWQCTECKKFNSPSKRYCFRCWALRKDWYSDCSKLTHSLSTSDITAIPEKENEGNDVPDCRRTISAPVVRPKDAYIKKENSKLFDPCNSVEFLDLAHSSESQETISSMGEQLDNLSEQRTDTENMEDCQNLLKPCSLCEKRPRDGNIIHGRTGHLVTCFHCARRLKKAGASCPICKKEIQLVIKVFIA
Target sequence (Q00987 whole entry, looked up): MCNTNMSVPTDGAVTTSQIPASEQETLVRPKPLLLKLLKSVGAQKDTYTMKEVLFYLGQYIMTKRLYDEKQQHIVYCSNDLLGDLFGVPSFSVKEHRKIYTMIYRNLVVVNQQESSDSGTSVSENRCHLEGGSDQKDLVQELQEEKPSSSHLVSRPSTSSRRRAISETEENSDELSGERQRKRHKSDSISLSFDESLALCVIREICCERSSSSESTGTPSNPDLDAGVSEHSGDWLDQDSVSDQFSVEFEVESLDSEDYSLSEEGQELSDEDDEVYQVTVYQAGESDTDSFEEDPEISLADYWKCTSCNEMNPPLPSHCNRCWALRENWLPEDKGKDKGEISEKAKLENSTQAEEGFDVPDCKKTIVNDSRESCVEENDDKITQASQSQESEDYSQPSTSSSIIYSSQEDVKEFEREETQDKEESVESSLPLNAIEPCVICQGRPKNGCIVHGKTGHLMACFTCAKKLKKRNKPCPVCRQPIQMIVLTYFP
Jurkat NFkB inh – lowers PMA/ionomycin-induced NF-kB signal in Jurkat cells; PMA/ionomycin-induced NF-kB luciferase reporter, luminescence; inhibition, % at 4 µM; actives 0.53% (n = 330,000); AID 435003; in the data active = inhibition above about 50%
Mdm2 MdmX conf – confirmation of human Mdm2/MdmX interaction inhibitors | shares compounds with Mdm2 MdmX PPI | Mdm2-MdmX binding, luminescent assay | inhibition, % at 8 µM | actives 55% (n = 10,000) | AID 489028; in the data active = inhibition above about 40%
FLuc counter – inhibits full-length luciferase, flagging false Mdm2/MdmX hits; SaOS-2 full-length luciferase counterscreen, luminescence; actives 77% (n = 6,200); inhibition, % at 8 µM; shares compounds with Mdm2 MdmX PPI;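 active = mean inhibition at 8 µM reaching about 37%, which flags the compound as non-specific, limit read from the data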;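 note: p53-null SaOS-2 cells with luciferase driven by a doxycycline-inducible promoter; compound on cells about two nights before reading with doxycycline added after day one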
The depositor's hits bear a star; ? = inconclusive; . = no result shown. Compounds with a hit are over-represented: about 3.8% of the library has one in this group of screens.

SMILES | Shn3 inh set2 | 697 NFkB inh | Gli-Sufu antag | Mdm2 MdmX PPI | Jurkat NFkB inh | Mdm2 MdmX conf | FLuc counter
O=C(N/N=C/c1cccc(O)c1)c1cc(-c2ccc3c(c2)OCO3)n[nH]1 | -7 | -34 | -7 | 15 | -1 | . | .
COc1ccc(S(=O)(=O)N2CCOCC2)cc1NC(=O)COc1ccc(C)cc1 | 10 | 12 | -2 | 24 | 11 | . | .
CCCCCCc1cc2cc(S(=O)(=O)c3ccc(C)cc3)c(=O)oc2cc1O | 11 | 5 | 6 | 32 | 1 | . | .
CCN1CCc2c(C#N)c(NCc3ccccc3)nc(N(CC)CC)c2C1 | 8 | -28 | 11 | 29 | -24 | . | .
Cc1ccc(S(=O)(=O)Cc2cc(F)c([N+](=O)[O-])cc2[N+](=O)[O-])cc1 | -3 | -29 | -1 | 3 | -29 | . | .
O=[N+]([O-])c1cc(S(=O)(=O)C(F)(F)F)ccc1Sc1nc2ccccc2[nH]1 | 16 | -33 | -16 | 57* | -34 | 12 | .
O=C(CSc1nc2ccsc2c(=O)n1CC1CCC(C(=O)O)CC1)NCCc1ccc(Cl)cc1 (centres undefined) | 4 | 12 | -12 | 18 | 3 | . | .
CCn1c(=S)sc2c(=O)n(CC(=O)Nc3ccccc3C(F)(F)F)c(C)nc21 | 27 | 20 | 0 | 53* | -6 | 6 | .
O=C(Nc1cccc(Cl)c1)Nc1cc(S(=O)(=O)N2CCCCC2)ccc1Cl | 78 | -37 | 1 | 89* | -17 | 91* | 51*
COc1ccc(Cc2c(C3CCCCC3)nc3ccc(Br)cn23)c(C)c1 | 34 | . | . | . | . | . | .
CN(C)S(=O)(=O)c1ccc(NC(=O)c2cc(-c3cccs3)nc3ccccc23)cc1 | 18 | 6 | 16 | 64* | -4 | 62* | 53*
Brc1ccc(N/N=C(/N=Nc2nn[nH]n2)c2ccccc2)cc1 | 70 | -51 | 17 | 77* | 15 | 85* | 14
CCCN1C(=O)C(=O)c2cc(C)ccc21 | -2 | 18 | -13 | 60* | 1 | 7 | .
CC1Cc2cc(S(=O)(=O)N3CCN(c4ccc(Cl)cc4)CC3)ccc2N1C(=O)C1CC1 (centres undefined) | 84 | -17 | -11 | 16 | 29 | . | .
COCC(O)Cn1ccnc1[N+](=O)[O-] (centres undefined) | 8 | . | . | . | . | . | .
CCC(C)NC(=O)c1cc2c(=O)n(CC)c3ccccc3c2s1 (centres undefined) | 3 | 12 | 15 | 34 | -22 | . | .
Cc1ccc(OCCCC(=O)NNC(=O)c2ccccn2)cc1 | 53 | 4 | 1 | 52* | 9 | 44* | 45*
COCCNC(=O)CN(C(=O)CCC(=O)Nc1ccccn1)c1ccc(C)cc1C | 1 | 0 | 1 | -4 | 1 | . | .
CCN(CC)c1ccc(/C=C(/C#N)c2nc3ccccc3[nH]2)c(OC(C)C)c1 | -71 | -132 | 38 | 80* | -58 | 77* | 88*
COc1cc(CNCCc2c[nH]c3ccccc23)ccc1OCc1ccc(F)cc1 | -14 | -9 | -21 | 99* | 2 | 59* | 57*
CCN(C(C)=O)c1cnc(C=NNC(N)=S)c2ccccc12 | ? | . | 44 | . | . | . | .
COc1ccc(-c2nnn(Cc3ccccc3F)n2)cc1 | -47 | -144 | 3 | -166 | -104 | . | .
Cc1ccc(C)c(OCC(=O)N2CCN(c3ncccn3)CC2)c1 | -50 | 7 | 4 | -16 | 0 | . | .
Cn1c(=O)c2c(SCC(=O)Nc3cccc(F)c3)nc(-c3ccco3)nc2n(C)c1=O | -4 | 22 | 2 | 100* | 6 | 20 | .
c1ccc(CCn2c3ccccc3c3nnc(SCc4ccc5nonc5c4)nc32)cc1 | 54 | -102 | 14 | 91* | -1 | 63* | 44*
SMILES | Shn3 inh set2 | 697 NFkB inh | Gli-Sufu antag | Mdm2 MdmX PPI | Jurkat NFkB inh | Mdm2 MdmX conf | FLuc counter
COc1ccc(CC(=O)Nc2ccc(-c3noc(COc4ccccc4C)n3)cc2)cc1 | 32 | -5 | -1 | 19 | 4 | . | .
COc1ccc(C(=O)Oc2ccc(C(=S)N3CCCC3)cc2)cc1OC | . | -1 | . | 5 | 8 | . | .
Cc1ccc(-c2nnn(CC(=O)N(c3ccc(F)cc3)C(C(=O)NC3CCCC3)c3ccncc3)n2)o1 (centres undefined) | 5 | -4 | -26 | 17 | -18 | . | .
O=C(Nc1ccc(Cl)cc1)Nc1nnc(CSCc2ccccc2Cl)s1 | 30 | -6 | -7 | 61* | -2 | 15 | .
Cc1ccc2c(c1)C(=O)C(=O)N2Cc1ccc(Br)cc1 | -6 | -35 | 36 | 66* | -13 | 63* | 74*
CC(=O)Nc1ccc(-c2cc(-c3ccc(NC(C)=O)cc3)nc(-c3ccccc3)n2)cc1 | 14 | -36 | -6 | 58* | -16 | 34 | .
COc1ccc2c(c1OC)C(=O)N1c3ccccc3C(=O)N(c3ccccc3F)C21 (centres undefined) | 80 | -4 | -16 | 66* | 45 | 60* | 76*
CC(=O)Nc1ccc(C(=O)Nc2cccc(S(=O)(=O)N(C)c3ccccc3)c2)cc1 | 12 | -2 | -22 | 16 | 2 | . | .
Cc1ccc(N=Cc2c(O)n(-c3ccc4c(c3)OCO4)c(=O)c3ccccc23)cc1 | 4 | 11 | -24 | 69* | 5 | 42* | 36*
CCOc1ccccc1C(=O)N/N=C/c1coc2ccc(Cl)cc2c1=O | -30 | -29 | 7 | 82* | 15 | 85* | 22
O=C(NCCCN1CCOCC1)C1Cc2c(ccc3ccccc23)O1 (centres undefined) | -9 | 0 | 0 | 3 | 0 | . | .
Nc1nc(Nc2ccccc2)nc(NCc2ccccc2)c1[N+](=O)[O-] | 0 | -40 | -11 | 19 | -26 | . | .
COc1ccc(-c2csc(N3CCN(c4cc(C)nc5ccccc45)CC3)n2)cc1OC | 37 | -15 | 21 | 96* | 30 | 58* | 74*
Cc1c(N=C2N=C(NC(=O)c3ccc(F)cc3)c3ccccc32)c(=O)n(-c2ccccc2)n1C | 27 | -13 | 0 | 81* | -1 | 7 | .
O=C(N/N=C/c1sc2ccccc2c1O)c1ccccc1 | 77 | -24 | 16 | 68* | 7 | 67* | 41*
COc1ccc(Nc2c3c(nc4c(-c5ccccc5)c(C)nn24)CCC3)cc1 | -17 | 11 | 0 | 52* | 1 | 22 | .
COc1ccccc1-c1cc(C(F)(F)F)nc(N2CCCC2)n1 | 5 | -24 | 7 | -4 | 3 | . | .
COc1cccc(OC)c1C1=CC(=O)C[C@H](c2ccc3c(c2)OCO3)C1 | 0 | -11 | 4 | 11 | -5 | . | .
CCN(CC)c1ccc(/C=N/NC(=O)CCC(=O)NCc2ccccc2)c(O)c1 | 74 | -49 | 37 | 71* | 13 | 76* | 34
CC(C)N1C(=O)/C(=C/c2nc3ccccc3c(=O)n2-c2ccccc2)c2ccccc21 | -1 | -28 | 12 | 78* | 8 | 54* | 37*
Clc1ccc2oc3c(Cl)ncnc3c2c1 | -14 | 9 | 6 | 71* | 3 | 4 | .
Cc1nn(C)cc1S(=O)(=O)Nc1ccccc1Br | -5 | -55 | 33 | -20 | -22 | . | .

Compound activity deposited in PubChem BioAssay by several laboratories.
